Measurements reported in PubChem BioAssay AID1745847 (National Center for Advancing Translational Sciences (NCATS), 2022).
Screen size: about 2,100 compounds; about 670 (32%) were called active. About 50% were inconclusive and are not listed. Calls follow the shape of the dose curve; as a rule, active = well fitted inhibition curve with a large enough effect; inconclusive = small, poorly fitted or top-dose-only effect; inactive = no such curve, though single readings can be large or run the other way. The list shows a part of the results.

Experiment: CMV-Luciferase Counterscreen for Inhibitors of ATXN expression; also: nearly all actives have a fitted effect of over 55% in size
Settings: HEK-293 CMV-luciferase reporter, luminescence, 24 h; series mostly up to 57.5 µM; activity change, negative = inhibition: at the top concentration
% is scaled to controls: 0 for no effect and ±100 for the full control effect; potency is read from the fitted curve at half-maximal effect.

| Structure (SMILES) | activity change, negative = inhibition | Potency |
| --- | --- | --- |
| CC(C)CC(=O)NC(=S)NNC(=O)c1ccc(NC(=O)C2CCCCC2)cc1 | 8.7% [at 11.4 µM] (inactive) | – |
| CC(=O)NC(c1ccc2ccccc2c1)c1ccc2cccnc2c1O (centres undefined) | – | 0.355 µM (active) |
| CCN(CC)c1ccc(/C=N/NC(=O)CCC(=O)NCc2ccccc2)c(O)c1 | – | 3.16 µM (active) |
| Cc1ccccc1C(=O)N1CCN(c2ccc(NC(=O)c3ccc4c(c3)OCCO4)cc2)CC1 | – | 2.24 µM (active) |
| O=C(NCc1ccccc1C(F)(F)F)c1cccc2c1C(=O)c1ccc(N3CCC(N4CCCCC4)CC3)cc1S2(=O)=O | 34.1% [at 11.4 µM] (inactive) | – |
| Cc1ccc(C)c(NC(=O)c2ccccc2NS(=O)(=O)c2cc([N+](=O)[O-])ccc2C)c1 | – | 1 µM (active) |
| Cc1c(C(=O)Nc2nonc2-c2ccc(F)cc2)oc2ccc(F)cc12 | – | 11.2 µM (active) |
| CCCCC(=O)OCC(=O)C1(O)Cc2c(O)c3c(c(O)c2C(OC2CC(NC(=O)C(F)(F)F)C(O)C(C)O2)C1)C(=O)c1c(OC)cccc1C3=O (centres undefined) | – | 3.16 µM (active) |
| c1cnc2c(c1)ccc1cccnc12 | – | 3.55 µM (active) |
| CN(C)CCNC(=O)c1cccc(-c2cnc3c(NC=O)cc(/C=C/c4ccccc4)cn23)c1 | 45.6% (inactive) | – |
| O=C(Nc1nnc(C2CC2)o1)c1ccc(S(=O)(=O)N2CCCc3ccccc32)cc1 | – | 7.08 µM (active) |
| CC[C@@]1(O)C(=O)OCc2c1cc1n(c2=O)Cc2cc3c(CN(C)C)c(O)ccc3nc2-1 | – | 11.2 µM (active) |
| Cc1cc(N2CCN(c3nc(-c4ccccc4)cs3)CC2)c2ccccc2n1 | – | 3.55 µM (active) |
| Fc1ccc2[nH]c3c(N4CCc5ccccc5C4)ncnc3c2c1 | – | 2.82 µM (active) |
| Cc1cc(NCc2ccccn2)n2nc(C)c(-c3ccc(Cl)cc3)c2n1 | – | 20 µM (active) |
| O=C(c1cnc(N2CCN(c3ccccn3)CC2)c2ccccc12)N1CCN(c2cccc(Cl)c2)CC1 | – | 6.31 µM (active) |
| Nc1ccc(Oc2ccccc2-c2ccccc2)cc1 | – | 2 µM (active) |
| Cn1nnnc1Sc1ncnc2scc(-c3ccsc3)c12 | – | 11.2 µM (active) |
| COc1cccc(/C=C2/SC(=S)N(CCCC(=O)Nc3ccc(O)cc3)C2=O)c1 | – | 3.16 µM (active) |
| O=C(NC1C=CS(=O)(=O)C1)c1sc2ccccc2c1Cl (centres undefined) | -11.1% [at 11.4 µM] (inactive) | – |
| CCn1c2ccccc2c2cc(NC(=O)COC(=O)c3cc(S(=O)(=O)N4CCCCC4)ccc3Cl)ccc21 | 4.24% [at 11.4 µM] (inactive) | – |

| Structure (SMILES) | activity change, negative = inhibition | Potency |
| --- | --- | --- |
| COC(=O)C1=C(C)N(Cc2ccccc2)C(=NCCc2cccnc2)N[C@H]1c1ccc(Br)cc1 | – | 28.2 µM (active) |
| CN(C)c1ccc2c(c1)OC(N)=C(C#N)C2c1cccc(F)c1 (centres undefined) | -18.1% (inactive) | – |
| NC(=O)c1c(NC(=O)c2ccc(S(=O)(=O)N3CCOCC3)cc2)sc2c1CCCCC2 | -13.6% [at 11.4 µM] (inactive) | – |
| Cc1nc2ccc(NC(=O)c3cccc(S(=O)(=O)N(C)c4ccccc4)c3)cc2s1 | – | 3.55 µM (active) |
| CN(C)CCNc1ncnc2c1sc1nc(N3CCCC3)c3c(c12)CC(C)(C)OC3 | 42.2% (inactive) | – |
| CC(=O)NC(c1cccs1)c1cc(Br)c2cccnc2c1O (centres undefined) | – | 4.47 µM (active) |
| O=C(CC1NCCc2ccccc21)Nc1ccc(Cl)cc1 (centres undefined) | 5.88% [at 11.4 µM] (inactive) | – |
| COc1ccc(F)cc1-c1cc(NC=O)c2ncc(-c3cccc(C(=O)N(C)C)c3)n2c1 | -8.79% [at 11.4 µM] (inactive) | – |
| CCN(CC)CCC(=O)Nc1cccc2c1C(=O)c1ccccc1C2=O | -4.68% [at 11.4 µM] (inactive) | – |
| Cc1sc2cc3c(c(C(=O)c4ccccc4)[n+]2c1C)-c1cccc2cccc-3c12 | – | 3.16 µM (active) |
| CCc1ccc(/C=C/C(=O)c2cc(Br)ccc(=O)c2O)cc1 | -10.4% (inactive) | – |
| Cc1nc(N2CCN(c3ccccn3)CC2)c2c(C)c(C(=O)N3CCN(c4ccc(F)cc4)CC3)sc2n1 | – | 14.1 µM (active) |
| CN(C)CCNC(=O)c1cccc(-c2cnc3c(NC=O)cc(-c4cccs4)cn23)c1 | 0.48% (inactive) | – |
| CC(C)(C)c1cc(C(=O)N/N=C/c2ccc([N+](=O)[O-])s2)n[nH]1 | – | 11.2 µM (active) |
| C=CCc1cccc(/C=N/NC(=O)CCC(=O)Nc2ccc(C)cc2)c1O | – | 8.91 µM (active) |
| O=C(N/N=C/c1cc(Cl)ccc1O)c1ccccc1Br | – | 8.91 µM (active) |
| CCCCC(=O)NC(c1ccccc1)c1ccc2cccnc2c1O (centres undefined) | – | 3.98 µM (active) |
| CC(C)[C@@H]1CC[C@@H](C)C[C@H]1OC(=O)C[n+]1cc(-c2ccc(Cl)cc2)n2c1CCCCC2 | – | 14.1 µM (active) |
| Cc1ccnn1CC(=O)N/N=C/c1ccc([N+](=O)[O-])s1 | – | 15.8 µM (active) |
| COc1cc2[nH]c(=O)n(CCCCCC(=O)N3CC=C(c4ccccc4)CC3)c(=O)c2cc1OC | – | 3.16 µM (active) |
| O=C(/C=C/c1ccccc1[N+](=O)[O-])c1ccccc1Br | 44.2% [at 11.4 µM] (inactive) | – |

| Structure (SMILES) | activity change, negative = inhibition | Potency |
| --- | --- | --- |
| O=[N+]([O-])c1c(Nc2ccccn2)cc(Cl)c2nonc12 | – | 11.2 µM (active) |
| Cc1onc(-c2c(F)cccc2Cl)c1C(=O)Nc1nnc(C(F)(F)F)s1 | – | 1.41 µM (active) |
| Cc1ccc(-c2noc(CCCC(=O)NC3CCCC3)n2)cc1 | – | 7.08 µM (active) |
| N#CC1=C(N)N2C(=C(C#N)C1c1ccc(Br)cc1)Nc1ccccc12 (centres undefined) | – | 0.631 µM (active) |
| O=C(N/N=C/c1c(O)ccc2ccccc12)c1cccc(C(F)(F)F)c1 | – | 2.82 µM (active) |
| O=C(Nc1ccc(N2CCOCC2)c(Cl)c1)c1c(F)c(F)c(F)c(F)c1F | 29.5% [at 11.4 µM] (inactive) | – |
| COc1cccc(-c2cc3nc(-c4ccccc4)cc(N4CCN(C(=O)c5ccoc5)CC4)n3n2)c1 | – | 3.16 µM (active) |
| COc1cccc(CN(C)C(=O)c2ccc(OCC(=O)Nc3cccc(C(F)(F)F)c3)c(OC)c2)c1 | – | 7.08 µM (active) |
| Cc1ccc(/C=C2/SC(=S)N(CCCC(=O)Nc3ccc(O)cc3)C2=O)cc1 | – | 2 µM (active) |
| O=C(N/N=C/c1ccccc1O)C1CC(=O)N(c2ccc(Cl)cc2)C1 (centres undefined) | – | 0.631 µM (active) |
| CC(C)C[C@H](N)c1cn([C@@H](CCCCN)C(=O)N2CCNCC2)nn1 | -7.7% [at 11.4 µM] (inactive) | – |
| Cc1cc(Cl)ccc1-c1cc2nc(NCCCN(C)C)n(C)c(=O)c2s1 | 5.92% [at 11.4 µM] (inactive) | – |
| O=C(CN1CC(c2ccccc2)CC1=O)N/N=C/c1cc(Br)ccc1O (centres undefined) | – | 10 µM (active) |
| O=C(N/N=C/c1cc(Br)cc([N+](=O)[O-])c1O)c1ccc(NC(=O)c2ccc(F)cc2)cc1 | – | 3.16 µM (active) |
| CC(C)(C)S(=O)(=O)/C(C#N)=N/Nc1ccc(Cl)cc1 | – | 7.94 µM (active) |
| O=C(O)CSc1cc(NS(=O)(=O)c2ccc(Cl)cc2)c2ccccc2c1O | – | 28.2 µM (active) |
| N#C/C(=C\C=C\c1ccccc1[N+](=O)[O-])C(=O)NCc1ccccc1 | – | 3.16 µM (active) |
| COc1cccc(/C=N/NC(=O)CSc2ccccc2C)c1O | – | 7.08 µM (active) |
| Oc1c(C(Nc2ccccn2)c2ccccn2)ccc2cccnc12 (centres undefined) | – | 2.82 µM (active) |
| Cc1cccn2c(=O)c3cc(C(=O)NCCc4ccccc4)c(=N)n(CCCn4ccnc4)c3nc12 | -14.8% (inactive) | – |
| Cc1nc2ncnn2c(N2CCN(c3cccc(C(F)(F)F)c3)CC2)c1C | – | 2.51 µM (active) |

| Structure (SMILES) | activity change, negative = inhibition | Potency |
| --- | --- | --- |
| Cc1cc(C)c(O)c(CN(C)Cc2cc(Cl)cc(Cl)c2O)c1 | – | 10 µM (active) |
| Cn1cccc1/C=N/N1CCN(Cc2ccccc2Cl)CC1 | -18.3% (inactive) | – |
| Clc1ccc(-c2cc(C3CCNCC3)[nH]n2)c(Cl)c1 | -29.5% (inactive) | – |
| O=C1C=C(NCCc2cc(Br)c(O)c(Br)c2)C(=O)c2ncccc21 | – | 8.91 µM (active) |
| C=CCc1cccc(/C=N/NC(=O)CNc2ccccc2)c1O | – | 2 µM (active) |
| O=C1N/C(=N/N=C/c2ccccc2O)SC1Cc1ccc(F)cc1 (centres undefined) | – | 12.6 µM (active) |
| COc1cc(C(=O)OC(C)C(=O)N2CCc3ccccc3C2)ccc1OCC(=O)N1CCOCC1 (centres undefined) | -9.5% [at 11.4 µM] (inactive) | – |
| Cc1ccc(C(C[N+](=O)[O-])Sc2ccc(N)cc2)cc1 (centres undefined) | 52% [at 11.4 µM] (inactive) | – |
| Cc1ccc(SCCC(=O)N/N=C/c2ccccc2O)cc1 | – | 1.78 µM (active) |
| N#Cc1c(Oc2ccc3ccccc3c2)sc(C(=O)c2ccccc2)c1N | – | 14.1 µM (active) |
| Cc1cc(N2CCN(C)CC2)ccc1NC(=O)c1ccc(-c2ccc(Cl)cc2)o1 | -27.1% (inactive) | – |
| Cc1ccc(/C=C2\SC(=S)N(CCCC(=O)Nc3ccccc3C(=O)O)C2=O)cc1 | – | 2 µM (active) |
| O=[N+]([O-])c1ccc(O)c(/C=N/Nc2ncnc3c2cnn3-c2ccccc2)c1 | – | 1.58 µM (active) |
| COc1cccc2c1C(CO)N1C(C#N)C3CC(C(=O)O)C(C1C2)N3C (centres undefined) | -24.6% (inactive) | – |
| NC(=O)c1cccc(-c2ccnc3c2CC(C(=O)Nc2cccc(C(F)(F)F)c2)O3)c1 (centres undefined) | – | 3.98 µM (active) |
| COCc1ccc(CN2CCC(C(=O)Nc3cccc(-c4cccc(Cl)c4)c3)CC2)o1 | – | 14.1 µM (active) |
| O=C(Nc1nc(-c2ccccc2)cs1)c1ccccc1NS(=O)(=O)c1ccc(F)cc1 | – | 1 µM (active) |
| COc1cc2c3nnc(-c4ccc(F)cc4)c-3cn(Cc3ccc(C)cc3)c2cc1OC | 16.9% (inactive) | – |
| CCCCOC(=O)/C=C\C(=O)NC(N)=O | – | 14.1 µM (active) |
| Cc1ccc(S(=O)(=O)Nc2cccc3cccnc23)c([N+](=O)[O-])c1 | 80.5% (inactive) | – |
| CCn1c2ccccc2c2cc(NC(=O)COC(=O)c3cccc(S(=O)(=O)NC)c3)ccc21 | 21.7% (inactive) | – |
